# aSyn UTR act: Activators via SNCA 5'UTR binding, MLPCN; alpha-synuclein 5'UTR reporter, activators screen; activity score, % (tested at 7.5 µM), hits read low; hit rate 7.1% among 300,000; AID 1814; in the data active means activity score below about -60%
# * = called active by the depositor. A selection follows.
SMILES,aSyn UTR act
CCC(=O)NC(c1ccccc1OC)c1ccc2cccnc2c1O (configuration not stated),80
N#C/C(=C/c1ccc(N2CCOCC2)o1)C(=O)Nc1ccccc1,-152*
O=C1NC(=Nc2ccc(O)cc2)S/C1=C/c1ccco1,-88*
CCC(C)N1C(=O)S/C(=C/c2ccc(N3CCOCC3)cc2C)C1=O (configuration not stated),-167*
CCN1C(=S)SC(=O)C1=C1C=C(C)OC(C)=C1,-97*
CC1CCCN(S(=O)(=O)c2ccc(C(=O)Nc3nnc(-c4ccccc4Cl)o3)cc2)C1 (configuration not stated),78
CCn1c(=O)c(C(=O)Nc2ccsc2C(=O)OC)c(O)c2ccccc21,-65*
S=c1[nH]nc(-c2ccn[nH]2)n1-c1ccccc1Cl,-86*
Clc1ccc(-n2nnc(-c3cccnc3Cl)n2)cc1Cl,-109*
Cc1nc2nc(NC(=O)c3ccco3)nn2c(C)c1Cl,-95*
Nc1c2c(nc3sc4c(c13)CCCC4)-c1ccccc1CC2,-75*
CCOC(=O)c1sc(=NC(=O)c2cccc(Br)c2)n(C)c1C,-188*
CC(=O)c1ccc(NC(=O)c2sc3nc(C)c(C)c(C)c3c2N)cc1,-233*
Oc1[nH]c2ccccc2c1N=Nc1nncc2ccccc12,-62*
Cc1ccc(S(=O)(=O)NC(=O)Nc2ccc(N(C)C)cc2)cc1,-111*
C/C(=N/NS(=O)(=O)c1ccc(F)cc1)c1ccc(NC(=O)c2ccc(C)o2)cc1,-72*
CCSc1ccc(-c2cccc([N+](=O)[O-])c2)nn1,-89*
COc1ccc(-c2nc3ccccc3o2)cc1OC,-82*
COc1ccc2[nH]c(C(=O)Nc3ccc(C)c(F)c3)cc2c1,-115*
Cc1nnc(N/N=C/c2ccc(-c3ccccc3F)o2)n1N,-107*
Cc1ccc(C(=O)Nc2cccnc2Cl)cc1Cl,-156*
COc1ccc(CNCCC(c2ccc(OC(C)C)cc2)c2ccccc2OC)cc1 (configuration not stated),134
CCCNC(=O)c1noc2c1CCc1ccccc1-2,-119*
Cc1ccc(OCn2c(=O)sc3ccccc32)cc1,-158*
Cc1cc2nc(-c3cccnc3SCC(=O)NC3CC3)[nH]c2cc1C,-115*
SMILES,aSyn UTR act
Cc1ccc(C(=O)/C=C/Nc2ccc3c(c2)OCO3)cc1,-182*
O=C(Nc1ccc(Cl)cc1)c1csc(Cc2ccccc2)n1,-72*
S=c1nc(-c2ccccc2)oc2c1CCCC2,-144*
CCC(=O)Nc1cccc(NC(=O)c2ccc(Br)cc2)c1,-117*
Cc1c(Cl)cccc1Nc1nc(N)nc(CSc2ncccn2)n1,-77*
COc1ccccc1C(=O)NNC(=S)Nc1ccccc1,-107*
CCc1ccc2nc(N3C(=O)C(O)=C(C(=O)c4ccco4)C3c3cccs3)sc2c1 (configuration not stated),-102*
COc1ccccc1C(=O)Nc1ccc2c(c1)nc(CCNC(C)=O)n2C,-73*
Cc1ccc(/C(N)=N/OC(=O)CCC2CCCC2)cc1,-85*
Nc1ccc(S(=O)(=O)Nc2nccc(/C=C/c3ccccc3F)n2)cc1,-65*
Cc1ccc(S(=O)(=O)N2CCCC(C(=O)Nc3ccc(NC(=O)c4ccccn4)cc3)C2)cc1 (configuration not stated),-74*
COc1cccc(NC(=O)CN(C)C(=O)CNC(=O)c2ccc(Oc3ccccc3)cc2)c1,-124*
COc1cc(/C=C/C(=O)c2ccc(C)cc2)ccc1OCC#N,-100*
CC(=O)c1ccc(NC(=O)c2cc3nc4c(c(C(F)(F)F)n3n2)CCCC4)cc1,-75*
Cc1n[nH]c(=S)n1/N=C/c1ccc(OCc2ccc(Cl)cc2Cl)cc1,-82*
c1ccc(-c2nnc(-c3ccccc3)o2)cc1,-96*
CN(C)c1ccc(NC(=O)CCn2c(=S)oc3ccccc32)cc1,-100*
CNC(=O)/C(C#N)=C/c1ccc(-c2ccc(OC)cc2[N+](=O)[O-])o1,-76*
CCSc1nsc(NC(=O)Nc2cccc(OC)c2)n1,-140*
O=C(O)c1ccc(N=NN2CCCCC2)cc1,-85*
CCSc1nnc(NC(=O)c2cc3c(s2)CCCC3)s1,-187*
COc1cccc(N2CCN(C(=O)c3ccc(CS(=O)c4ccc(C)cc4)o3)CC2)c1 (configuration not stated),97
CCOc1ccc(NC(=O)Nc2cccnc2)cc1,-141*
CCCC(=O)Nc1ccc2nn(-c3ccc(OC)cc3)nc2c1,-121*
COc1ccc2oc(=N)c(C(=O)Nc3cccc(C)c3C)cc2c1,-158*
SMILES,aSyn UTR act
CC(C)COC(=S)Nc1ccccc1,-83*
Cc1ccc(Nc2n[nH]c(C)c2[N+](=O)[O-])cc1C,-164*
COc1ccc(C(=O)/C=C/Nc2cc(C)on2)c(OC)c1,-72*
O=C(Nc1cc(S(=O)(=O)N2CCCCC2)ccc1Cl)c1ccccc1NS(=O)(=O)c1ccc(F)cc1,63
CCOC(=O)c1cc(-c2ccc(C)cc2)nc2nc(SC)[nH]c(=O)c12,49
COc1ccccc1NC(=S)NNC(=O)c1ccc(Cl)cc1Cl,-137*
CCC(=O)Nc1c(C(=O)Nc2ccc3c(c2)OCCO3)oc2ccccc12,-143*
Cn1nccc1C(=O)NC(=S)Nc1sc2c(c1C#N)CCCCC2,-148*
CCOc1ccc(C(=O)NC2=NCCS2)cc1,-85*
Cc1ccc(/C=C2/SC(=S)N(CCCC(=O)Nc3ccc(O)cc3)C2=O)cc1,86
CCC(C)NC(=O)c1ccc2c(Cl)c3c(nc2c1)CCC3 (configuration not stated),-164*
Cn1cccc1C(=O)C(=O)Nc1ccc(Cl)cc1,-119*
O=C(CSc1nccn1-c1ccccc1)Nc1ccc2c(c1)OCO2,-69*
S=C(Nc1ccc2nccnc2c1)N1CCCC1,-87*
CCOc1cc(N2CCOCC2)c(OCC)cc1NC(=O)c1cc(-c2ccco2)nc2ccccc12,114
CCc1ccc(OCc2ccc(C(=O)O)o2)cc1,-145*
C=CCN1N=C(/C=C/c2ccc(OC)cc2)CCC1=O,-84*
CN(C1=C(NC(=O)c2ccc(Cl)cc2)C(=O)c2ccccc2C1=O)c1ccccc1,-83*
Cc1cnc(NC(=O)/C=C/c2ccc(Br)o2)s1,-106*
Cc1ccc(NC(=O)COc2ccccc2C(=O)Nc2ccccc2)cc1Cl,-82*
Nc1cnnc(N/N=C\c2ccccc2)c1Cl,-92*
Cn1c(=NC(=O)COc2ccccc2)sc2ccccc21,-148*
COc1ccccc1NC(=S)NNC(=O)c1ccc(O)cc1,-106*
N#Cc1ccccc1COc1ccc(/C=C/C(=O)O)cc1,71
O=C(c1cccs1)c1coc2ccc(O)cc12,-200*
SMILES,aSyn UTR act
Cc1cc(NC(=O)/C=C/c2ccccc2Cl)no1,-249*
CCOC(=O)c1cnc2c(ccc3ccccc32)c1NCCCN(C)C,-358*
CC(C)c1ccc(NC(=S)N2CCCC2)cc1,-86*
Cc1ccc(-n2c(C)nn(CCOc3ccccc3)c2=O)cc1,-104*
COc1ccc(NC(=S)Nc2ccccn2)c(OC)c1,-153*
Cc1ccc2c(CC(=O)NCc3ccco3)coc2c1C,-95*
Oc1ccc(N=Nc2ccccc2C(F)(F)F)c2cccnc12,72
Cc1ccc(Nc2cc(-n3cccn3)ncn2)c(C)c1,-170*
COc1ccccc1C(=O)Nc1sc2c(c1C(N)=O)CCCC2,-83*
CCOC(=O)c1c(C)nc(-c2ccccc2)nc1NC(=O)CC,-87*
O=C(NC1CCCCCCC1)c1cc(F)c(F)cc1Cl,-81*
CC(=O)NCCc1nc2cc(NC(=O)c3ccc(F)cc3)ccc2n1C,-111*
